We go through eight compounds from PubChem BioAssay.

A short description of experiment [1]: optical density shifts of acrAB sulA E. coli – strain DRC41, OD650, 48 h, E. coli filamentation inducer project, primary screen (AID 1152).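 Note: E. coli MC1000 strain DRC41 lacking acrAB efflux pump and sulA.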 The settings on record: higher = more signal, called active from +8 up or from −8 down.
The nature of experiment [2]: probe aLefty1 binding on compound microarray – biochemical, small-molecule microarray, 635/667 nm fluorescence, primary screen (AID 1153).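 Note: score merges spot fluorescence with signal-to-noise ratio from the scanned slide images.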 As to conditions: higher = more signal.
Experiment [3] in a line: plasmodial surface anion channel blockers, osmotic lysis – cell-based, P. falciparum Indochina, OD700, 1 h, primary screen (AID 1154). The settings on record: P. falciparum Indochina infected RBC osmotic lysis, higher = more signal, called active from +8 up or from −8 down.
A short description of experiment [4]: plasmodial surface anion channel blockers, osmotic lysis – cell-based, P. falciparum Indochina, OD700, 2 h, primary screen (AID 1155).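 Note: lysis reports solute entry through the parasite surface anion channel PSAC.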 As to conditions: P. falciparum Indochina infected erythrocytes, higher = more signal, called active from +8 up or from −8 down.
Experiment [5] is described as follows: changes in parasitized red cell lysis, either direction – P. falciparum Indochina, OD700, 3 h, PSAC antagonist project, primary screen (AID 1156). The settings on record: P. falciparum-infected erythrocytes, osmotic lysis, higher = more signal, called active from +8 up or from −8 down.
Experiment [6] is described as follows: plasmodial surface anion channel blockers, osmotic lysis – cell-based, P. falciparum Indochina, OD700, 18 h, primary screen (AID 1157). The settings on record: P. falciparum Indochina infected erythrocytes, osmotic lysis OD700, 18 h; higher = more signal, called active from +8 up or from −8 down.
A short description of experiment [7]: S6 kinase pathway phospho-S6 level changes – cell-based, A549, cytoblot, luminescence, serum-stimulated, primary screen (AID 1158).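 Note: serum-stimulated A549 lung adenocarcinoma cells; signal is phosphorylated S6 detected by cytoblot immunostaining with HRP secondary.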 As to conditions: 5 h, higher = more signal.
Experiment [8] has as its target NADPH oxidase 2 (Homo sapiens) (UniProt P04839). Put plainly: compounds shifting NOX2 Amplex Red fluorescence – cell-based, HEK293-NOX2, PMA-stimulated, NOX inhibitor project, primary screen (AID 1159). Note: test concentration not given here. As to conditions: 45 min, higher = more signal, called active from +8 up or from −8 down.
For experiment [9], the target named is NADPH oxidase 4 (Homo sapiens) (UniProt Q9NPH5). The experiment is described as follows: compounds shifting NOX4 Amplex Red fluorescence – cell-based, HEK293-NOX4, tetracycline-induced, NOX inhibitor project, primary screen (AID 1160). The settings on record: HEK293-NOX4, Amplex Red H2O2 fluorescence, 45 min; higher = more signal, called active from +8 up or from −8 down.
NADPH oxidase 4 (Homo sapiens), sequence (Q9NPH5 whole entry, looked up): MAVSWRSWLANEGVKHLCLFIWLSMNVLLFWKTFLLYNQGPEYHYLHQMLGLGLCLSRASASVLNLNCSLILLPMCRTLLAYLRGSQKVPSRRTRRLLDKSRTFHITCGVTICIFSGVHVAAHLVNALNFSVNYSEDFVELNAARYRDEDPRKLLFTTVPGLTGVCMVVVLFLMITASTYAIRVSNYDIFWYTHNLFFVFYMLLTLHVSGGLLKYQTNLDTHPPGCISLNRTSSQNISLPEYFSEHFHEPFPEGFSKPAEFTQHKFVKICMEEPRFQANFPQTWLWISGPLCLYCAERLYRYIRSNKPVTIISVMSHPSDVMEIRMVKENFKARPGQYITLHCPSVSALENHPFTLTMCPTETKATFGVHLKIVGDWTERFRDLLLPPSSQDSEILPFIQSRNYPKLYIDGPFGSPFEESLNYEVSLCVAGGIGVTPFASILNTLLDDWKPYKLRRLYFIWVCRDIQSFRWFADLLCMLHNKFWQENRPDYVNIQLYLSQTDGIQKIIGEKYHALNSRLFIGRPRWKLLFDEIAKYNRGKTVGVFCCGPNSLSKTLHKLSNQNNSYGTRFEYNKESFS

Experiment [10] has as its target NADPH oxidase 5 (Homo sapiens) (UniProt Q96PH1). The experiment is described as follows: compounds shifting NOX5 Amplex Red fluorescence – cell-based, HEK293-NOX5, NOX inhibitor project, primary screen (AID 1161). The settings on record: HEK293-NOX5, ionomycin, 45 min, higher = more signal.
Experiment [11] is described as follows: compound effects on lung adenocarcinoma cell viability – A549, calcein-AM fluorescence, 48 h, basal, profiling panel (AID 1162). Note: test concentration not given here. As to conditions: higher = more signal.
Experiment [12] can be described thus: compound effects on differentiated 3T3-L1 adipocyte viability – cell-based, 3T3-L1 adipocytes, calcein-AM fluorescence, 48 h, basal, profiling panel (AID 1163). Note: test concentration not given here. The settings on record: 3T3-L1 adipocytes viability, higher = more signal.
The nature of experiment [13]: compound effects on hepatocellular carcinoma cell viability – HepG2, calcein-AM fluorescence, 48 h, basal, profiling panel (AID 1164). Note: test concentration not given here. As to conditions: higher = more signal.
Experiment [14] can be described thus: compound effects on multiple myeloma cell viability – MM1S, calcein-AM fluorescence, 48 h, basal, profiling panel (AID 1165).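 Note: viability of MM1S multiple myeloma cells under basal unstimulated conditions; test concentration not given here.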 The settings on record: higher = more signal.
The nature of experiment [15]: calcein-AM signal in unstimulated myeloma cells – cell-based, calcein-AM fluorescence, 48 h, PK04 Diversity Set, profiling panel (AID 1166).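 Note: cells grown under basal conditions without added stimulus; test concentration not given here.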 As to conditions: RPMI8226 myeloma viability, higher = more signal.
Experiment [16] is described as follows: JC-1 mitochondrial signal, unstimulated HepG2 cells – cell-based, JC-1 fluorescence, 24 h, 100 nL compound, profiling panel (AID 1167). Note: test concentration not given here. The settings on record: HepG2 mitochondrial potential, higher = more signal.
The nature of experiment [17]: JC-1 mitochondrial signal, unstimulated adipocytes – cell-based, JC-1 fluorescence, 3T3-L1 adipocytes, 24 h, 100 nL compound, profiling panel (AID 1168). Note: test concentration not given here. The settings on record: JC-1 mitochondrial fluorescence, higher = more signal, called active from +8 up or from −8 down.
Experiment [18] in a line: JC-1 mitochondrial signal, unstimulated myeloma cells – cell-based, JC-1 fluorescence, RPMI8226, 24 h, 100 nL compound, profiling panel (AID 1169). Note: test concentration not given here. The settings on record: JC-1 mitochondrial potential fluorescence, higher = more signal.
Experiment [19] can be described thus: JC-1 mitochondrial signal, unstimulated MM1S myeloma – cell-based, JC-1 fluorescence, 24 h, 100 nL compound, profiling panel (AID 1170). Note: test concentration not given here. The settings on record: MM1S mitochondrial potential, higher = more signal.
A short description of experiment [20]: resazurin metabolic signal in A549 cells – cell-based, resazurin fluorescence, 24 h, PK04 Diversity Set, profiling panel (AID 1171). Note: test concentration not given here. The settings on record: A549 viability, higher = more signal, called active from +8 up or from −8 down.

Calls of active or inactive are those of the source.

NADPH oxidase 2 (Homo sapiens), sequence (P04839 whole entry, looked up): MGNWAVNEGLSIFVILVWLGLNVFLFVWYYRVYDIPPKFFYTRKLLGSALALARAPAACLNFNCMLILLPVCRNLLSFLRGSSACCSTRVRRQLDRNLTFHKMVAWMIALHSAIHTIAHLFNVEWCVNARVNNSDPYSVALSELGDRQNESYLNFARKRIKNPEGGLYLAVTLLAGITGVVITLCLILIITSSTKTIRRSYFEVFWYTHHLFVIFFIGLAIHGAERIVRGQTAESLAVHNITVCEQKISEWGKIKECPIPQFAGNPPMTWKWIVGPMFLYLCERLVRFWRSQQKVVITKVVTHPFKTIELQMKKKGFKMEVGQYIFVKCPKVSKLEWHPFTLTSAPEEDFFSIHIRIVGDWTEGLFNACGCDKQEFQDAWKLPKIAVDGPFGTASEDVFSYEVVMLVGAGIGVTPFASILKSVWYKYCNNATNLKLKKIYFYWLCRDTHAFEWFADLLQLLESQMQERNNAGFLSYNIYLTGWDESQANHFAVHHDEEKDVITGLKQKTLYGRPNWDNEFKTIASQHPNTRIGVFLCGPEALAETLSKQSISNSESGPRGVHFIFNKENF
NADPH oxidase 5 (Homo sapiens), sequence (Q96PH1 whole entry, looked up): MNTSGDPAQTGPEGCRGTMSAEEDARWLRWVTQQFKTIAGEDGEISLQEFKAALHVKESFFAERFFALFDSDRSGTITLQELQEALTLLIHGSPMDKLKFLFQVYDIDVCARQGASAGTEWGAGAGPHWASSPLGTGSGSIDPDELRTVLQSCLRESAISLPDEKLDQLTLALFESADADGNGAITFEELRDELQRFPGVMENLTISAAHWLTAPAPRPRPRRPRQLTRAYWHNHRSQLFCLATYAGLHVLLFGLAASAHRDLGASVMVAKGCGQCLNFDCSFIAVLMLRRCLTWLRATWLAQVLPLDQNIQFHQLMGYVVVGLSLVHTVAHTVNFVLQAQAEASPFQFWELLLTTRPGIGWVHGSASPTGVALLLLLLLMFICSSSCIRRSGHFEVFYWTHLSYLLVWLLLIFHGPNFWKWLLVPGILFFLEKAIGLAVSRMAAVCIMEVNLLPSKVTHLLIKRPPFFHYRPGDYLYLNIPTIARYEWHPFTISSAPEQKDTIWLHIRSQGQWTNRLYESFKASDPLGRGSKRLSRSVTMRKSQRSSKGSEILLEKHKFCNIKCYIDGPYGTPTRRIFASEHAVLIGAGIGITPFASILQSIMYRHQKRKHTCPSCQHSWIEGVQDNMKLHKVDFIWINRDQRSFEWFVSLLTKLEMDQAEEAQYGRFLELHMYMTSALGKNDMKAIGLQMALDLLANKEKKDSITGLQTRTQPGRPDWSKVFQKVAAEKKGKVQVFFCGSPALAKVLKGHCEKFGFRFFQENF

For the compound `CCCC[C@H]1OB(O)C[C@H]2C1=C(COC)C[C@H]1C(=O)C=CC(=O)[C@H]12`, the z-score in experiment [1] was 0.685 (inactive); in experiment [3], 1.09 (inactive); in [4], 0.272 (inactive); in experiment [5], 0.224 (inactive); in [6], 0.231 (inactive); in experiment [7], 0.0946. Moreover, the z-score in experiment [8] is -0.235 (inactive); in experiment [9] it was -0.663 (inactive); in experiment [10], -0.477; in [11] it was 0.2; in experiment [12], -0.0373; in [13], -0.0926. Besides, the z-score in experiment [14] was -3.25; in experiment [15], -2.35; in experiment [16] it was -2.01; in experiment [17], -1.46 (inactive); in experiment [18] it was -0.59; in experiment [19], -0.898. Besides, the z-score in experiment [20] is -0.347 (inactive). Moreover, the composite z-score in [2] is -0.188.

For the compound `[N-]=[N+]=NCc1ccccc1C[C@]1(C(=O)NCc2ccccc2)N=C(c2ccc(OCCCO)cc2)O[C@H]1c1ccccc1CN=[N+]=[N-]`, the z-score in [1] is 1.76 (inactive); in experiment [3], 18.7 (active); in experiment [4] it was 5.01 (inactive); in experiment [5], 2.53 (inactive); in experiment [6] it was 0.936 (inactive); in experiment [7], 2.34. Moreover, the z-score in [8] is -1.09 (inactive); in experiment [9], 0.145 (inactive); in experiment [10], 0.094; in experiment [11], -1.42; in [12] it was 2.15; in [13] it was -0.955. Also, the z-score in experiment [14] was -1.23; in experiment [15], -1.69; in experiment [16], 0.247; in experiment [17] it was -0.158 (inactive); in [18] it was -0.899; in [19] it was -0.214. Moreover, in experiment [20], the z-score was -1.09 (inactive). Also, in [2], the composite z-score was 1.09.

For `COc1cc2c(cc1O)C(c1ccc(CN3CCCC3)cc1)N(Cc1ccc([N+](=O)[O-])o1)CC2` (stereo not given), the z-score was -0.715 (inactive) in [1]; 23.1 (active) in [3]; 7.28 (inactive) in experiment [4]; -0.176 (inactive) in experiment [5]; 0.818 (inactive) in experiment [6]; -0.683 in [7]. Also, the z-score is -3.89 (inactive) in [8]; -2.56 (inactive) in experiment [9]; -3.64 in experiment [10]; -0.731 in experiment [11]; 0.0389 in experiment [12]; 0.0023 in experiment [13]. Besides, the z-score in [14] is 0.279; in experiment [15] it was -0.0679; in [16], -2.18; in experiment [17], -2.19 (inactive); in experiment [18], 0.733; in [19], -0.307. Moreover, the z-score in experiment [20] was -0.679 (inactive). Moreover, the composite z-score in [2] was -0.257.

Turning to `CCCCC(=C=CC[C@@H](O)c1cccc(OCCO)c1)C[C@@H](O)COCc1ccccc1`, the z-score was 1.76 (inactive) in experiment [1]; 16.3 (active) in experiment [3]; 1.3 (inactive) in [4]; 0.605 (inactive) in [5]; -1.07 (inactive) in experiment [6]; 2.58 in experiment [7]. The z-score was -1.61 (inactive) in [8]; -1.01 (inactive) in [9]; -2.47 in experiment [10]; 1.1 in experiment [11]; 1.79 in experiment [12]; 1.3 in [13]. Besides, the z-score in experiment [14] is -1.21; in [15], 0.286; in experiment [16] it was -0.0343; in experiment [17], 0.436 (inactive); in experiment [18] it was -0.785; in experiment [19] it was -0.91. Moreover, the z-score in experiment [20] was -0.0721 (inactive). In addition, the composite z-score in experiment [2] is -0.101.

For `COCCOC(=O)N1C(=O)[C@@]2(c3cc(C#CC4(O)CCCCCC4)ccc31)[C@H](c1ccc(OCCO)cc1)N1[C@H](c3ccccc3)[C@H](c3ccccc3)OC(=O)[C@H]1[C@@H]2C(=O)N1CCCCCCC1`, the z-score in experiment [1] is 0.148 (inactive); in experiment [3] it was 2.18 (inactive); in [4], 2.02 (inactive); in experiment [5] it was 0.736 (inactive); in experiment [6], 1.02 (inactive); in experiment [7], 0.49. The z-score in experiment [8] was 0.707 (inactive); in experiment [9] it was -1.45 (inactive); in experiment [10], 0.0377; in experiment [11] it was -0.359; in experiment [12] it was 2.14; in experiment [13] it was 0.292. The z-score in experiment [14] was -0.834; in experiment [15], -1.78; in experiment [16] it was -1.1; in [17] it was -2.25 (inactive); in [18] it was -0.468; in experiment [19], -1.08. Besides, the z-score in experiment [20] is -0.557 (inactive). The composite z-score in experiment [2] amounted to 2.52.

`CC(=O)NCCCC[C@@H]1NC(=O)[C@@H]2C[C@H](C(=O)NCCCCCC[N+](C)(C)C)[C@H](c3ccc(O)cc3)N2C1=O`: the z-score is -0.303 (inactive) in experiment [1]; 1.5 (inactive) in experiment [3]; 0.0681 (inactive) in [4]; -3.5 (inactive) in experiment [5]; 0.0574 (inactive) in experiment [6]; -0.879 in [7]. Also, the z-score in [8] is 0.881 (inactive); in [9], 0.983 (inactive); in experiment [10], 0.139; in experiment [11] it was 0.131; in experiment [12], -0.348; in experiment [13] it was -0.611. For the same compound, the z-score in [14] is 0.258; in experiment [15] it was -0.539; in experiment [16], -1.33; in experiment [17] it was 0.164 (inactive); in experiment [18] it was 0.169; in [19] it was -0.5. Moreover, in [20], the z-score was -0.557 (inactive). The compound also gave a composite z-score in experiment [2] of 0.102.

Consider `C=CCC(OC(C)=O)[C@@H]1[C@@H](N(Cc2cc3ccccc3o2)C(=O)c2ccc(-c3ccccc3)cc2)c2cc(OCCCO)ccc2N1C(=O)c1ccc2ccccc2n1` (stereo not given in full), for which the z-score in [1] is 0.803 (inactive); in [3] it was 1.01 (inactive); in experiment [4] it was 0.698 (inactive); in experiment [5], -0.44 (inactive); in experiment [6], 0.655 (inactive); in experiment [7], -0.113. The z-score in experiment [8] was 1.88 (inactive); in experiment [9], -0.895 (inactive); in [10], 1.66; in experiment [11], 0.704; in [12], 0.242; in [13], 1.43. The z-score in experiment [14] was 0.479; in [15], -0.11; in experiment [16], 2.66; in experiment [17], 0.229 (inactive); in experiment [18], -0.202; in experiment [19], 1.32. Further, the z-score in experiment [20] was 0.967 (inactive). In [2], the composite z-score was -0.0534.

Take `O=C1O[C@H](c2ccccc2)[C@H](c2ccccc2)N2[C@H]1[C@@H](C(=O)NC[C@H](O)c1ccccc1)[C@]1(C(=O)Nc3ccc(C#CCCO)cc31)[C@H]2c1ccccc1OCCO`: the z-score was 0.631 (inactive) in [1]; 2.45 (inactive) in experiment [3]; 0.612 (inactive) in experiment [4]; 0.478 (inactive) in [5]; 0.786 (inactive) in experiment [6]; 0.288 in experiment [7]. The z-score was 2.14 (inactive) in [8]; 1.35 (inactive) in experiment [9]; 1.6 in experiment [10]; -0.661 in experiment [11]; 1.43 in experiment [12]; -1.12 in [13]. The z-score was -0.751 in experiment [14]; -1.41 in experiment [15]; -0.864 in experiment [16]; 2.89 (inactive) in experiment [17]; -0.72 in experiment [18]; -0.341 in [19]. Also, in experiment [20], the z-score was 1.86 (inactive). This compound also came in with a composite z-score in experiment [2] of 0.0752.
